The values that follow come from PubChem BioAssay AID1508636 (National Center for Advancing Translational Sciences (NCATS), 2021).

Records with an inconclusive call do not appear. Values without a mark were called inactive. Activity calls are given as the source filed them. Calls follow the shape of the dose curve; as a rule, active = well fitted inhibition curve with a large enough effect; inconclusive = small, poorly fitted or top-dose-only effect; inactive = flat fitted curve, though single readings scatter. Where a SMILES comes first, the peptide text is derived from it. [ ]: non-standard residue; d: D form. The star is where a group is joined. Cbz = O=C(OCc1ccccc1)*; Nva = CCC[CH](N)C(=O)O

Chain of ATP-dependent translocase ABCB1 (Homo sapiens) (P08183 whole entry, looked up): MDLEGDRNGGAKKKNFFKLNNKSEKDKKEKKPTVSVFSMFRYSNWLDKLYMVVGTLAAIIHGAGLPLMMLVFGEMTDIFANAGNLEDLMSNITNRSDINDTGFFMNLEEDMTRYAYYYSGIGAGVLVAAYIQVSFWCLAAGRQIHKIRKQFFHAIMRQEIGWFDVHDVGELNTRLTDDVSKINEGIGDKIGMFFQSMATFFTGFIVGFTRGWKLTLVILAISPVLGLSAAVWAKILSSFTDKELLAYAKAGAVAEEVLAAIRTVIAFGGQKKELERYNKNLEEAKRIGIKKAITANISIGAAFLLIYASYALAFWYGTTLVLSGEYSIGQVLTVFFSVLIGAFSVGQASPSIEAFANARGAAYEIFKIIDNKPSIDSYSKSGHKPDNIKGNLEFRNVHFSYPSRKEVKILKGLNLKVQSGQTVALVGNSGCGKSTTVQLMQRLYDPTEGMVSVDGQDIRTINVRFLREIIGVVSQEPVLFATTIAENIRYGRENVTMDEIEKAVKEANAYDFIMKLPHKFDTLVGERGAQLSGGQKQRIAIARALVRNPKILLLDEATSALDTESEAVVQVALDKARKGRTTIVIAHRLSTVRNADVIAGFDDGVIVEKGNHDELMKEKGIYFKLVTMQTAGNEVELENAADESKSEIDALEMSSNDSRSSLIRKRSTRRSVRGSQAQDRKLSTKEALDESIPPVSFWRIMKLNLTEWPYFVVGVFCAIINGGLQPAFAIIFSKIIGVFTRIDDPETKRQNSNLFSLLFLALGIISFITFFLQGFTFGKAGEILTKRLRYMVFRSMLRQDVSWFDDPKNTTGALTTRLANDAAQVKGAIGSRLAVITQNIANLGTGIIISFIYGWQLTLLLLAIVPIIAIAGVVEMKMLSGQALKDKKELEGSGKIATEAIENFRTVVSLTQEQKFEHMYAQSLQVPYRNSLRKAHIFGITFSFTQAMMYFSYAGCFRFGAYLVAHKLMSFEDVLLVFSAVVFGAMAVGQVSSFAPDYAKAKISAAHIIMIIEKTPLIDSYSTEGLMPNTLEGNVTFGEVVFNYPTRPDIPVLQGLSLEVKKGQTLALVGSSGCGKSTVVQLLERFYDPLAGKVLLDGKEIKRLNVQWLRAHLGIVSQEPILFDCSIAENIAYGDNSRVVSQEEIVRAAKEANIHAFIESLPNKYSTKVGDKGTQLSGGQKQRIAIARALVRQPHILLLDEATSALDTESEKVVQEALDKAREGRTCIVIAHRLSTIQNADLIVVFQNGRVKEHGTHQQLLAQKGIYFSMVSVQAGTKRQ

This assay has as its target ATP-dependent translocase ABCB1 (Homo sapiens) (UniProt P08183). As to the kind of experiment: qHTS for characterization and localization of zebrafish homologs of the human ABCB1 multidrug transporter: P-gp overexpressing MDR-19 cells. To be noted: MDR-19 cells overexpressing P-gp, CellTiter-Glo luminescence viability, 72 h; series mostly up to 46.1 µM; activity change, negative = inhibition: at the top concentration. From the text: The zebrafish has emerged as a potential model to study the blood-brain barrier (BBB) given its similarities with mammalian systems. However, little information has been available with regard to homologous ATP-binding cassette transporters expressed at the zebrafish BBB. Two transporters that are highly expressed at the human BBB are P-glycoprotein (P-gp, encoded by the ABCB1 gene) and ABCG2 (encoded by the ABCG2 gene). In this study, we focus on characterization of P-gp homologs in the zebrafish, which has two genes that are homologous to human ABCB1 - abcb4 and abcb5. We generated stably-transfected cell lines to determine their substrate specificities. […] Zebrafish abcb4 also colocalized with claudin 5 expression in brain endothelial cells.
A high-throughput screen was performed as previously described on empty vector transfected cells, P-gp-overexpressing MDR-19 cells and cells transfected with full-length zebrafish abcb4 (ZF Abcb4) or abcb5 (ZF Abcb5). Briefly, cells were plated into 1536-well plates at a density of 500 cells/well in 5 uL media. P-gp substrate compounds (approximately 90) selected from our previous study were then added at varying concentrations using a 1536-head pin tool (Kalypsis, San Diego, CA) and plates were incubated at 37C in 5% CO2 for 72 h. CellTiter-Glo reagent (Promega) was dispensed into the wells, incubated for 5 min and luminescence was read on a ViewLux instrument (Perkin-Elmer).
Cytotoxic compounds were defined as those that yielded a curve class of -1.1, -1.2, -2.1, -2.2, -2.3, or -2.4, a maximum response of >50% and an AC50 of < 10 uM. All compounds from screening analysis were tested in Vector (empty vector control), MDR-19 (P-gp overexpressing), zebrafish abcb4 (ZF Abcb4) and abcb5 (ZF Abcb5) expression cell lines.
1. Tobie D Lee, Olivia W Lee, Kyle R Brimacombe, Lu Chen, Rajarshi Guha, Sabrina Lusvarghi, Bethilehem G Tebase, Carleen Klumpp-Thomas, Robert W Robey, Suresh V Ambudkar, Min Shen, Michael M Gottesman, Matthew D Hall. A High-Throughput Screen of a Library of Therapeutics Identifies Cytotoxic Substrates of P-glycoprotein. Mol Pharmacol. 2019, Nov;96(5):629-640.
In general terms: Quantitative high-throughput screening tests each substance at several concentrations.
Consider `C#Cc1cccc(Nc2ncnc3cc(OC)c(OCCCCCCC(=O)NO)cc23)c1`, for which the Potency is 14.8 µM (active).

Consider `CCC(C)C(=O)OC1CC(O)C23C4OCC5(C(O)CC2C1(C)C(O)O4)C3C(=O)C(O)C1(C)C(O)(c2ccoc2)CC2OC251` (stereo not given), for which the “activity change, negative = inhibition” value is 3.34% [at 15.2 µM].

As to `CN(C)C1CCN(C(=O)c2ccc(NC(=O)Nc3nc(N4CCOCC4)nc(N4CCOCC4)n3)cc2)CC1`, the “activity change, negative = inhibition” value is 2.28%.

Take `Cc1[nH]c2ccccc2c1CCNCc1ccc(/C=C/C(=O)NO)cc1`: the Potency is 1.32 µM (active).

Turning to `O=C(NC1CC1)c1cccc(-c2ccc3c(NC(=O)C4CC4)n[nH]c3c2)c1`, the “activity change, negative = inhibition” value is -21.2%.

For the compound `COc1cccc2c1C(=O)c1c(O)c3c(c(O)c1C2=O)C[C@@](O)(C(=O)CO)C[C@H]3O[C@H]1C[C@H](N)[C@@H](O)[C@H](C)O1`, the Potency was 11.8 µM (active).

For the compound `CC(=O)C1(O)Cc2c(O)c3c(c(O)c2C(OC2CC(N)C(O)C(C)O2)C1)C(=O)c1c(O)cccc1C3=O` (stereo not given), the Potency was 0.148 µM (active).

As for `C[C@@H](Oc1cc(-n2cnc3ccc(CN4CCN(C)CC4)cc32)sc1C(N)=O)c1ccccc1C(F)(F)F`, the Potency is 0.469 µM (active).

Regarding `CC(NCc1ccc2c(c1)nc(NC(=O)c1ccc(-c3cn[nH]c3)s1)n2CC(C)(C)O)C(C)(C)C` (stereo not given), the Potency is 2.96 µM (active).

In the case of `CC(C)C[C@@H](C=O)NC(=O)[C@H](CC(C)C)NC(=O)[C@H](CC(C)C)NC(=O)OCc1ccccc1` (Cbz-Leu-Leu-Leu-aldehyde), the Potency was 3.72 µM (active).

`CCS(=O)(=O)c1cccc(-c2cc(C(=O)NC3CCN(C)CC3)c(C)c3[nH]c4ncc(C)cc4c23)c1`: the “activity change, negative = inhibition” value is -8.71%.

Turning to `Cc1ccc(C(=O)N(CCCN)C(c2nc3cc(Cl)ccc3c(=O)n2Cc2ccccc2)C(C)C)cc1` (stereo not given), the Potency is 14.8 µM (active).

As for `CC1(C)CC[C@]2(C(=O)OC3OC(CO)C(O)C(O)C3O)CC[C@]3(C)C(=CCC4[C@@]5(C)CC[C@H](OC6OC(C(=O)O)C(O)C(O)C6O)C(CO)(CO)C5CC[C@]43C)[C@@H]2C1` (stereo not given in full), the “activity change, negative = inhibition” value was 4.43% [at 15.2 µM].

Regarding `NC(=O)Nc1cc(-c2cccc(F)c2)sc1C(=O)N[C@H]1CCCNC1`, the Potency is 8.33 µM (active).

`C[C@@H]1O[C@@H](O[C@H]2[C@@H](OC(=O)[C@]34CCC(C)(C)CC3C3=CCC5[C@@]6(C)C[C@H](O)[C@H](O[C@@H]7O[C@H](CO)[C@@H](O)[C@H](O)[C@H]7O[C@@H]7OC[C@@H](O)[C@H](O)[C@H]7O)[C@@](C)(C(=O)O)C6CC[C@@]5(C)[C@]3(C)CC4)OC[C@H](O)[C@@H]2O)[C@H](O)[C@H](O)[C@H]1O[C@@H]1OC[C@@H](O)[C@H](O)[C@H]1O` (stereo not given in full): the activity change, negative = inhibition is -1.44% [at 8.96 µM].

Turning to `Cc1cc(Nc2cc(NC(=O)c3c(Cl)cccc3Cl)ccn2)nc(N)n1`, the Potency is 13.2 µM (active).

Regarding `C/C=C1/NC(=O)C2CSSCCC=CC(CC(=O)NC(C(C)C)C(=O)N2)OC(=O)C(C(C)C)NC1=O` (stereo not given), the Potency is 7.43 µM (active).

As to `CN(C)c1ccc(C(=C2C=CC(=[N+](C)C)C=C2)c2ccc(N(C)C)cc2)cc1`, the Potency is 4.69 µM (active).

`CC(C)CC(=O)Nc1n[nH]c2c1CN(C(=O)C1CCN(C)CC1)C2(C)C`: the “activity change, negative = inhibition” value is -14.7%.

As to `CCN(CC)Cc1ccc(C(=O)N(CCc2ccccc2OC)[C@@H]2CCNC2)cc1`, the “activity change, negative = inhibition” value is 0.0961%.

On to `COc1cc2ncn(-c3cc(OCc4ccccc4C(F)(F)F)c(C(N)=O)s3)c2cc1OC`, for which the Potency is 5.4 µM (active).

For `O=C(NC1CCNCC1)c1[nH]ncc1NC(=O)c1c(Cl)cccc1Cl`, the “activity change, negative = inhibition” value was -24%.

For `CN(C)C/C=C/C(=O)Nc1cccc(C(=O)Nc2ccc(Nc3nccc(-c4cccnc4)n3)cc2)c1`, the “activity change, negative = inhibition” value was -8.41%.

`C=CCNC1=C2CC(C)CC(OC)C(O)C(C)/C=C(\C)C(OC(N)=O)C(OC)/C=C/C=C(\C)C(=O)NC(=CC1=O)C2=O` (stereo not given): the Potency is 10.5 µM (active).

As to `CCn1c(-c2nonc2N)nc2c(C#CC(C)(C)O)ncc(OC[C@H]3CCCNC3)c21`, the “activity change, negative = inhibition” value is -13.1%.

In the case of `C#CCN(Cc1cc2c(=O)n(C)c(CN3CCN(C)CC3)nc2cc1Cl)c1ccc(C(=O)NCc2cccnc2)cc1`, the “activity change, negative = inhibition” value was -24.7%.

Consider `COc1cc2c(NC3CCN(C(C)C)CC3)nc(N3CCCN(C)CC3)nc2cc1OCCOCCN(C)C`, for which the “activity change, negative = inhibition” value was -8.95%.

`CCN(CCCO)CCCOc1ccc2c(Nc3cc(CC(=O)Nc4cccc(F)c4)[nH]n3)ncnc2c1`: the “activity change, negative = inhibition” value was -4.66%.

In the case of `CN(c1ncccc1CNc1nc(Nc2ccc3c(c2)CC(=O)N3)ncc1C(F)(F)F)S(C)(=O)=O`, the Potency is 18.7 µM (active).

Take `CCCCc1nc2cc(C=CC(=O)NO)ccc2n1CCN(CC)CC`: the Potency was 5.26 µM (active).

As to `COC(C(=O)N1Cc2[nH]nc(NC(=O)c3ccc(N4CCN(C)CC4)cc3)c2C1)c1ccccc1` (stereo not given), the “activity change, negative = inhibition” value was -7.32%.

On to `Cc1ccc(-c2ncn(-c3ccc(Nc4nccc(-c5cccc(N6CCOCC6)c5)n4)cc3)n2)cn1`, for which the Potency is 3.72 µM (active).

Take `C=CCn1c(=O)c2cnc(Nc3ccc(N4CCN(C)CC4)cc3)nc2n1-c1cccc(C(C)(C)O)n1`: the Potency was 4.69 µM (active).

Regarding `CC(=O)O[C@@H]1C[C@H](O)[C@@]23CO[C@@H](O)C1(C)[C@@H]2C[C@@H](O)[C@]1(C)[C@@H]3C(=O)[C@H](OC(C)=O)[C@@]2(C)[C@H](c3ccoc3)C[C@H]3O[C@]321`, the Potency was 3.72 µM (active).

For the compound `COc1cc2c(NC3CCN(C(C)C)CC3)nc(N3CCCN(C)CC3)nc2cc1OCCCN1CCCC1`, the “activity change, negative = inhibition” value is -13.1%.

For `CN(C)C1CCN(C(=O)c2ccc(NC(=O)Nc3ccc(-c4nc(N5CCOCC5)nc(N5CCOCC5)n4)cc3)cc2)CC1`, the “activity change, negative = inhibition” value is 4.04%.

Take `CCN1CCN(Cc2ccc(NC(=O)Nc3ccc(Oc4cc(NC)ncn4)cc3)cc2C(F)(F)F)CC1`: the “activity change, negative = inhibition” value was 4.09%.

Regarding `COC[C@H](NC(=O)c1cnc(C)s1)C(=O)N[C@@H](COC)C(=O)N[C@@H](Cc1ccccc1)C(=O)[C@@]1(C)CO1`, the Potency was 0.59 µM (active).

Turning to `CCCC(C=O)NC(=O)C(CC(C)C)NC(=O)C(CC(C)C)NC(=O)OCc1ccccc1` (stereo not drawn) (Cbz-Leu-Leu-[Nva]-aldehyde; configuration not given here), the Potency was 4.18 µM (active).

Consider `Cc1ccc(C(=O)N(CCCN)[C@@H](c2oc3cc(Cl)ccc3c(=O)c2Cc2ccccc2)C(C)C)cc1`, for which the Potency is 13.2 µM (active).
